# HCV inhibitor: HCV inhibition | Huh7.5.1 HCVcc-Cre infection, luciferase reporter, 44 h | AID 651820 | Potency, µM (top dose mostly 41.8 µM), usual class: inhibitors | 340,000 tested, 3.4% active
#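 Cells seeded at 1,000/well and cultured 4 h, then compounds added followed by HCVcc-Cre virus (~0.5 moi). After 44 h further culture, luciferase substrate was added, plates held 15 min at room temperature, and luminescence read for 15 sec.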
# Shiga toxin inh: Shiga toxin inhibition; inhibition, % at 38.7 µM; 290,000 tested, 9.2% active; Vero cells, Shiga toxin protein synthesis inhibition reporter; AID 2315; in the data active = inhibition mostly above about 28%, no sharp cut-off; inactive = mostly below about 43%
# Pf growth 96h: P. falciparum growth inhibition at 96 hours. Potency, µM (doses to about 28.7 µM), actives largely listed as inhibitors. 320,000 tested, 6.9% active. P. falciparum luciferase reporter growth, 96 h. AID 504834
#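 Cell-based qHTS: luciferase-tagged P. falciparum in erythrocytes (2% hematocrit, 0.05% parasitemia final) incubated with compounds for 96 hours, 37 C, 5% CO2; luciferase detection reagent then added and luminescence measured.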
# AMA1 RON2 block: disrupts binding of P. falciparum AMA1 to RON2 | 360,000 tested, 0.2% active | AlphaScreen AMA1-biotinylated RON2 peptide binding | AID 720542 | Potency, µM (highest dose often 58.2 µM), usual class: inhibitors; also: nearly all actives have a fitted effect of over 45% in size
#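 AMA1 (3D7) with his tag at 25 nM final met compounds first, then biotinylated RON2 peptide at 25 nM; detection used donor plus acceptor beads, 10 µg/mL apiece, read by AlphaScreen after 30 min at room temperature.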
# CHX counter: counter-screen for Shiga toxin inhibitors: cycloheximide protein synthesis inhibition | cell reporter, cycloheximide protein synthesis inhibition counterscreen | max response, % | 300,000 tested, 12% active; in the data active = max response mostly above about 13%, no sharp cut-off; inactive = mostly below about 14%; also: read at 38.3 µM for the half of the compounds with a filed dose
# Pf growth 48h: P. falciparum growth inhibition at 48 hours (one generation); P. falciparum luciferase growth in erythrocytes, 48 h; 310,000 tested, 5.9% active; AID 504832; Potency, µM (series often up to 28.7 µM), actives largely listed as inhibitors
#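 Luciferase-expressing parasites in RBCs, 2% Hct / 0.1% parasitemia final; RPMI 1640 + 0.5% Albumax; 37 C, 5% CO2, one generation; luminescence read-out, lower signal = inhibition.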
# Hits are given with their value; – = inactive; ? = inconclusive; · = no result shown; [ ] = dose if it differs, or a comment. Hits are enriched below; roughly 21% of the tested compounds scored in any of these assays. Unless noted, calls follow the shape of the dose curve; as a rule, active = well fitted curve in the direction sought with a large enough effect; inconclusive = small, poorly fitted or top-dose-only effect, or another doubt; inactive = no such curve, though single readings can be large; an effect the other way counts as inactive or inconclusive.
SMILES,HCV inhibitor,Shiga toxin inh,Pf growth 96h,AMA1 RON2 block,CHX counter,Pf growth 48h
O=C(O)COc1nn(Cc2ccccc2)c2ccccc12,·,·,?,·,·,–
O=C(O)c1cccc2c1C(=O)c1cc([N+](=O)[O-])ccc1-2,–,·,·,–,·,·
CCCCCCCOC(=O)C[N+](C)(C)CCOC1CC2CCC1(C)C2(C)C (configuration not stated),?,–,13.1µM,–,–,1.85µM
Cc1c(C(=O)N2c3ccccc3CC2C)oc2ccccc12 (configuration not stated),?,166,–,–,42,–
N/C(=N\N=C\c1cccc(O)c1)c1nonc1N,–,59,–,–,31,–
Cc1cc(-c2ccccc2)nc(N/N=C/c2ccco2)n1,–,85.1,–,–,35.7,–
Cc1ccc(NC(=O)c2ccc3c(c2)C(=O)N(c2ccccc2C)C3=O)nc1,–,·,–,–,·,–
COc1cc(C(=O)Nc2ccc(NC(=O)C(C)C)nc2)cc(OC)c1OC,–,–,–,–,–,?
O=S(=O)(c1cccs1)N1CN(Cc2ccccc2)c2nc3ccccc3nc21,–,–,?,–,–,?
Cc1ccc(Nc2nnc(-c3ccncc3)s2)c(Br)c1,?,–,?,–,27.5,?
COC(=O)C(C)Oc1ccc2cc(-c3ccccc3)c(=O)oc2c1 (configuration not stated),–,–,–,–,–,–
CC1NS(=O)(=O)c2cc([N+](=O)[O-])ccc21 (configuration not stated),·,·,·,–,·,·
O=C(COc1ccc(Cl)cc1Cl)Nc1ccc(CN2CCOCC2)cc1,?,–,–,–,–,–
COc1ccc(C2NC(C(=O)O)Cc3c2[nH]c2ccccc32)cc1CN1CCN(c2ccc(F)cc2)CC1 (configuration not stated),–,–,?,–,–,10µM
O=C(COC(=O)CCc1nc2ccccc2c(=O)[nH]1)Nc1ccccc1OC(F)F,–,·,–,–,·,–
CCCCC(=O)NC(c1ccc(N(CC)CC)cc1)c1ccc2cccnc2c1O (configuration not stated),1.41µM,–,–,–,–,?
O=C1NC2(CCCCC2)C(=O)N1/N=C/c1ccc(O)cc1O,–,53,?,–,38,·
O=C(O/N=C1/CCSc2ccccc21)c1ccccc1,–,40,?,–,39,–
Cc1ccc(C(=O)N/N=C\c2ccc([N+](=O)[O-])o2)cn1,?,–,1.85µM,–,–,3.7µM
COc1cccc(C(=O)N(c2ccc(C)cc2)C2C=CS(=O)(=O)C2)c1 (configuration not stated),–,–,?,–,–,–
O=C(CN(Cc1ccc(F)cc1)C(=O)CCC(=O)Nc1ccccn1)NCc1ccc(F)cc1,–,–,–,–,–,–
CCCN1CCN(C(=O)c2cc3c(s2)-c2ccccc2S(=O)(=O)C3)CC1,·,–,–,·,–,·
COc1ccc(N(C)S(=O)(=O)c2ccc3c(c2)NC(=O)CO3)c(OC)c1,–,–,–,–,–,–
O=C1CC(=O)N(c2ccccc2)C(=O)N1c1ccccc1,–,–,?,–,16.9,–
c1ccc(Oc2nc(-c3ccccn3)nc3ccccc23)cc1,7.9µM,35,1.3µM,–,36,1.7µM
SMILES,HCV inhibitor,Shiga toxin inh,Pf growth 96h,AMA1 RON2 block,CHX counter,Pf growth 48h
COc1ccc(C(=O)/C=C/c2ccc(N(C)C)cc2)c(OC)c1,?,–,2.08µM,–,26.0,?
O=C(NCc1ccc(-c2nc3ccccc3s2)cc1)c1ccc(Br)o1,–,40,–,–,28,–
Cc1ccc(-c2nnc(-c3ccc4ccccc4c3)o2)cc1,–,·,·,–,·,·
Cc1sc2ncnc(Sc3ccccc3C(=O)O)c2c1C,–,–,–,–,–,–
Brc1csc(/C=N/Nc2nc3ccccc3s2)c1,?,91.9,–,–,37.7,–
O=C(CC[C@H]1O[C@@H](n2cnc3c(NC(=O)c4ccccc4)ncnc32)[C@H](O)[C@@H]1O)NCC1CCN(Cc2ccccc2)CC1,·,·,·,–,·,·
Cn1c(/C=C/c2ccc(Br)cc2)c([N+](=O)[O-])c(=O)n(C)c1=O,?,–,–,–,–,9.3µM
O=S1(=O)CCN2C(c3ccc4c(c3)CCCC4)=CSC2=N1,–,–,?,–,–,–
CCCCn1nnnc1C(c1cc2ccccc2o1)N1CCN(c2cc(C)nc3ccccc23)CC1 (configuration not stated),·,·,·,–,·,·
Cc1ccc(S(=O)(=O)N2CCCCC2)cc1NC(=O)Cn1cnc2c1c(=O)n(C)c(=O)n2C,–,·,?,–,·,–
CCn1c(=O)c(C(=O)NCCc2ccc(OC)c(OC)c2)c(O)c2ccccc21,?,–,10µM,–,–,?
CCOC(=O)CNC(=O)CSc1nc(Cc2ccccc2)nc2ccccc12,–,–,?,–,–,–
O=C(NCC1CC1)NC(=O)c1c(F)cccc1Cl,–,–,–,–,15,–
Cc1c(Cl)cccc1N=Cc1ccc([N+](=O)[O-])s1,–,–,?,–,–,?
CC1(C)NC(=O)N(CC(O)COc2ccccc2C(=O)Nc2ccccc2)C1=O (configuration not stated),–,–,13.1µM,–,–,–
O=C(c1ccc(Cl)s1)N1CCN(c2ncccn2)CC1,–,–,–,–,–,–
COc1cc(OC)cc(-c2cc(NC(C)=O)n[nH]2)c1,–,–,–,–,–,–
O=S1(=O)C=C(Sc2nnc(-c3ccccc3)o2)c2ccccc21,10µM,–,–,–,–,3.7µM
CC(C)CC(=O)NCC(C)NC(=O)CC(C)C (configuration not stated),–,–,15µM,–,–,–
COc1ccc(NC2CCCN(C(=O)c3cccs3)C2)cc1 (configuration not stated),–,–,?,–,–,–
O=C(CNC(=O)C1(c2ccccc2)CC1)Nc1ccc(F)c(F)c1,–,·,–,–,·,–
Cc1cc(C(=O)Nc2sc3c(c2C#N)CCC(C)C3)cs1 (configuration not stated),?,126.1,?,–,38.5,–
COc1ccc(N2c3ccccc3CN(Cc3ccccc3)CC2Cc2cc(OC)c(OC)c(OC)c2)cc1 (configuration not stated),·,·,·,11µM,·,·
CCc1c(C(=O)Nc2ccc(OC)c(Cl)c2)[nH]c(C)c1C(C)=O,?,–,–,–,–,12µM
O=C(NCCCN1CCOCC1)c1ccc2c(c1)N(Cc1cccc(Cl)c1)C(=O)c1ccccc1S2=O (configuration not stated),?,–,–,–,–,12µM
COc1ccc(CN2CCN(Cc3ccccc3)C(CCO)C2)cc1OC (configuration not stated),–,–,–,–,–,–
COc1cc(NC(=O)c2cc3ccccc3o2)ccc1NC(=O)c1ccco1,?,–,–,–,–,–
